{
  "source": "paper PMC4336329",
  "about": "(PLoS ONE, 2015)",
  "note": "About 14,000 (4.5%) of roughly 310,000 compounds showed an effect of 50% or more. The effect is printed as a negative number. The sample as a whole holds a higher share of strong results than the screen did.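 Also: peak tail current of the secondary pulse compared with the same well before compound.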",
  "data": [
    {"target": "human ether-à-go-go-related gene (hERG) potassium channel (human, UniProt Q12809)", "sequence (Q12809 whole entry, looked up)": "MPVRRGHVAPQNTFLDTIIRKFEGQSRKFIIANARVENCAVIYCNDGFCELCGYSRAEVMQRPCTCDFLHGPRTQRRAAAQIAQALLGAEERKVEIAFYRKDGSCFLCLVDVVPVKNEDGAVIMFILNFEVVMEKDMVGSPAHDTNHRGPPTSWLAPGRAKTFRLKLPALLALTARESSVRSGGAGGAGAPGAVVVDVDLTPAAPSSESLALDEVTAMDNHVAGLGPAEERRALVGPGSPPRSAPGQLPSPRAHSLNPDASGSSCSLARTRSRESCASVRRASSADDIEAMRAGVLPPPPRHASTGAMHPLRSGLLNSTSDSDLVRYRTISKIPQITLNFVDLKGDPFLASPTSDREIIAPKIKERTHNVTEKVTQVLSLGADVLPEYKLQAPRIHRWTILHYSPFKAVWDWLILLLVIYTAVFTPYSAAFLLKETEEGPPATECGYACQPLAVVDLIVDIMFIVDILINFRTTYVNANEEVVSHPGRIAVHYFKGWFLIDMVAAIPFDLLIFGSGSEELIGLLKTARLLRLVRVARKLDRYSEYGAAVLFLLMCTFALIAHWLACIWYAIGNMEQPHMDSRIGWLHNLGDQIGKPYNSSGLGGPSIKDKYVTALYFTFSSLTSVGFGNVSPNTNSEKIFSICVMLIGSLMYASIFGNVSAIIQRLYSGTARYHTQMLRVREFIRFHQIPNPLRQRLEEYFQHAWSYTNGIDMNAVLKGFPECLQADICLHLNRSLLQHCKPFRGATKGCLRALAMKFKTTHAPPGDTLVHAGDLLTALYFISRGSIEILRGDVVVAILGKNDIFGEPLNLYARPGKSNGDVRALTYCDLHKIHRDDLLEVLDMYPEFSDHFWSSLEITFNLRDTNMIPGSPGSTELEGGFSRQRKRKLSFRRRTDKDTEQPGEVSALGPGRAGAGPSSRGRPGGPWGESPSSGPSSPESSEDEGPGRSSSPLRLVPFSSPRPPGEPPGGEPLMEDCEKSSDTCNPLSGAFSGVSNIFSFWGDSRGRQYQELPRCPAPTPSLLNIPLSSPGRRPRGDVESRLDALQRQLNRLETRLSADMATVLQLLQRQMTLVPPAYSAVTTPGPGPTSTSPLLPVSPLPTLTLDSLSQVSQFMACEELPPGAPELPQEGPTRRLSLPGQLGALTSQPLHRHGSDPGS", "assay": "primary screen, population patch clamp on CHO cells stably expressing hERG; higher = less effect of the substance", "units": {"hERG current change (%, negative = inhibition) at 10uM": "%"}, "values": [
      {"compound": "CCOC(=O)c1cnc2ccc(Br)cc2c1NCCO", "hERG current change (%, negative = inhibition) at 10uM": -9.88},
      {"compound": "CCCCSc1nnc(CCC)n1N", "hERG current change (%, negative = inhibition) at 10uM": -2.49},
      {"compound": "COc1ccc(CCNC(=O)c2c(C)nc3ccccn23)cc1", "hERG current change (%, negative = inhibition) at 10uM": -4.75},
      {"compound": "Cl.N#CC(c1ccccc1)C1CCN(Cc2ccccc2)CC1", "note": "(centres unmarked)", "hERG current change (%, negative = inhibition) at 10uM": -50.9},
      {"compound": "Cc1ccc(C(=O)N/C(=C/c2ccc(-c3cccc([N+](=O)[O-])c3)o2)C(=O)NCCCN(C)C)cc1", "hERG current change (%, negative = inhibition) at 10uM": -80},
      {"compound": "CN(C)CCn1c(C(=O)Nc2ccccc2)cc2ccccc21.Cl", "hERG current change (%, negative = inhibition) at 10uM": -58.9},
      {"compound": "CCc1ccc(OCC(=O)Nc2cc(S(=O)(=O)CC)ccc2O)cc1", "hERG current change (%, negative = inhibition) at 10uM": -0.287},
      {"compound": "COc1ccc2[nH]cc(C(=O)CN(C)CCc3ccc(OC)c(OC)c3)c2c1", "hERG current change (%, negative = inhibition) at 10uM": -70.3},
      {"compound": "Cc1cc2c(cc1C)-c1nnnn1C(C)(C)C2", "hERG current change (%, negative = inhibition) at 10uM": 15.2},
      {"compound": "CCCNC(=O)c1[nH]c(C)c(C(C)=O)c1C", "hERG current change (%, negative = inhibition) at 10uM": 19.3},
      {"compound": "COc1ccccc1C(c1nnnn1C(C)(C)C)N1CCN(C(=O)c2ccco2)CC1", "note": "(centres unmarked)", "hERG current change (%, negative = inhibition) at 10uM": -53.9},
      {"compound": "CN(Cc1ccccc1)C(=O)COC(=O)c1cc(S(=O)(=O)N(C)C)ccc1N1CCCC1", "hERG current change (%, negative = inhibition) at 10uM": 1.93},
      {"compound": "CCN1CC(CN(C)Cc2cn(-c3cccc(C)c3)nc2-c2cccc(F)c2)CC1=O", "note": "(centres unmarked)", "hERG current change (%, negative = inhibition) at 10uM": -31.7},
      {"compound": "O=C1c2ccccc2C(=O)N1OCc1ccccc1[N+](=O)[O-]", "hERG current change (%, negative = inhibition) at 10uM": 23.7},
      {"compound": "COc1cc(-c2csc(C)n2)ccc1O", "hERG current change (%, negative = inhibition) at 10uM": 8.67},
      {"compound": "O=C(NCc1ccccc1)C1CC(=O)N(C2CCCCC2)C1", "note": "(centres unmarked)", "hERG current change (%, negative = inhibition) at 10uM": 17.8},
      {"compound": "O=C(Nc1cccc(-n2cccn2)c1)C1CCCN(Cc2ccccc2F)C1", "note": "(centres unmarked)", "hERG current change (%, negative = inhibition) at 10uM": -30.4},
      {"compound": "COc1ccccc1CNCc1ccc(C)cc1.O=C(O)C(=O)O", "hERG current change (%, negative = inhibition) at 10uM": -6.14},
      {"compound": "C=CCn1c(SCC(=O)NC2CCCC2)nc2c([nH]c3ccccc32)c1=O", "hERG current change (%, negative = inhibition) at 10uM": -40.8},
      {"compound": "O=C(C1CC(=O)N(c2ccc(F)cc2)C1)N1CCN(c2ccccc2)CC1", "note": "(centres unmarked)", "hERG current change (%, negative = inhibition) at 10uM": -58.3},
      {"compound": "O=C(COc1ccc(Br)cc1)NCCCn1ccnc1", "hERG current change (%, negative = inhibition) at 10uM": -20.1},
      {"compound": "S=C(NCCc1ccccc1)N1CCCCC1", "hERG current change (%, negative = inhibition) at 10uM": 14.4},
      {"compound": "N=c1c(S(=O)(=O)c2ccc(Cl)cc2)cc2c(=O)n3ccccc3nc2n1C1CCCC1", "hERG current change (%, negative = inhibition) at 10uM": 14}
    ]}
  ]
}
